Compound activity from PubChem BioAssay.
The list is not random: actives were taken first. Their share in the collection is about 5.9%.
HSP90 refold inh: HSP90 inhibitors, primary screen, cell lysate, luminescence. AID 1789, 2009. Heat shock protein HSP 90 (rabbit reticulocyte lysate; luciferase refolding). inhibition, % at 5.6 µM. actives 0.91% (n = 290,000). Rabbit reticulocyte lysate, luciferase refolding luminescence, 3 h;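 active = inhibition above the screen-wide mean plus 3 SD, computed separately per campaign, cut at about 16% in these data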;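 also: 0% = DMSO wells and 100% = 60 µM geldanamycin wells; inhibitors lower the luminescence because luciferase stays unfolded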
HSF1 activator: HSF-1 activators, primary screen, NIH3T3-HGL cells, MG132 stress, luminescence, single point; actives 1.7% (n = 300,000); NIH3T3-HGL HSF-1 luciferase reporter, 8 h; 100% = twice DMSO control signal; activation, % at 9 µM;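 active = mean replicate activation of at least 50% with a set share of replicates each reaching 50%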;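 also: 0% = median of the neutral control wells and 100% = twice that signal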
HSF1 inh: HSF1 inhibitors in luciferase reporter cells, primary screen, cell-based, NIH3T3, luminescence | NIH3T3-HGL HSE-luciferase, MG132-induced, luminescence 8 h; stronger effect = lower value | activity change, negative = inhibition, % at 7.5 µM (by protocol) | actives 0.77% (n = 300,000) | AID 2098, 2009;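 active = more than half of replicate wells show activity change below -50%, luminescence cut by over half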;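 also: luciferase reports HSF-1 transcriptional activity via heat shock element; 0% = median of DMSO wells and -100% = zero luminescence signal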
GAA850 FXN act: FXN promoter activators, primary screen, cell-based, luciferase luminescence, HEK293 lucGAA850 | HEK293 lucGAA850 FXN promoter luciferase reporter, 24 h; percent of 10 µM SAHA response | activation, % at 6 µM | actives 0.56% (n = 360,000) | AID 540364, 2011;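 active = activation above the average of all compounds screened plus 3 SD, cutoff fixed separately per campaign, cut at about 7.5% in these data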;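 also: 0% = DMSO wells and 100% = 10 µM SAHA wells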
AHR act: AHR activators, primary screen, cell-based, luminescence, luciferase reporter, human. AHR-responsive luciferase reporter cells. activation, % at 5 µM. actives 2.5% (n = 320,000). AID 2796, 2010; in the data active = activation above about 47%;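 also: 0% = vehicle wells and 100% = reference agonist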
NR0B1 inh: DAX1 (NR0B1) inhibitors, primary screen, cell-based, HEK293, Gal4-DAX1, luciferase luminescence | Nuclear receptor subfamily 0 group B member 1 (Homo sapiens), P51843 | HEK293 Gal4-DAX1 luciferase reporter | inhibition, % at 6.75 µM | actives 0.99% (n = 340,000);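 active = inhibition above the mean over all tested compounds plus 3 SD, cut at about 4.2% in these data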;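 also: 0% = DAX1-transfected cells with DMSO and 100% = empty-vector control cells with DMSO; inhibition shows as a rise in luminescence from relieved DAX1 repression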
Target sequence (P51843 207-470 limits assumed): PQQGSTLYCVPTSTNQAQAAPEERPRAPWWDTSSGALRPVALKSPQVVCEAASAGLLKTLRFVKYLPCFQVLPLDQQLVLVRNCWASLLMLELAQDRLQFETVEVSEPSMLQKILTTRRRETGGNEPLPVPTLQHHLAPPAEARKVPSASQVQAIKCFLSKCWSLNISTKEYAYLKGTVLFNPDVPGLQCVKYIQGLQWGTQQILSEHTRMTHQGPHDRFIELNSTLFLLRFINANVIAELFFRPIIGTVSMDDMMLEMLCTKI
* hit, by the source's call; ? = inconclusive; / = no result shown.

SMILES	HSP90 refold inh	HSF1 activator	HSF1 inh	GAA850 FXN act	AHR act	NR0B1 inh
Nc1ccc2nc(SCc3cccc(F)c3)sc2c1	-5.7	-2.3	0.0	3.0	8.8	0.1
O=C(NC(=S)Nc1cccc2ncccc12)c1cccs1	1.1	10.7	0.9	-0.2	16.7	-1.3
CCn1c2ccccc2c2cc(NC(=O)COC(=O)c3cccc(S(=O)(=O)NC)c3)ccc21	0.2	6.0	7.4	1.7	100.1*	-0.9
Cc1cc(N2CCCC2)c(F)cc1/C=C\[N+](=O)[O-]	-1.9	207.1*	160.0	-0.9	/	0.8
O=[N+]([O-])c1cccnc1NCCc1c[nH]c2ccccc12	-6.1	54.3*	24.0	2.4	24.0	3.7
CCOC(=O)c1cc(C)sc1NC(=O)c1ccc(Cl)s1	-2.0	8.4	2.6	1.4	2.4	-0.5
Cn1c(SCC(=O)NNC(=O)Nc2ccc(Cl)cc2)nnc1-c1ccccc1	5.3	55.5*	14.8	/	-1.7	/
COc1ccc(CCNC(=O)C2CC3Cn4c(nc5ccccc54)C3N2Cc2ccccc2)cc1 (stereo not given)	/	3.2	-3.3	-1.3	2.7	1.0
O=C(O)CCC(=O)NCCn1c(-c2ccccc2)csc1=Nc1ccccc1	3.5	69.5*	28.6	1.2	0.5	0.6
CCOC(=O)C1CCN(Cc2cc(Cl)c3ccccc3c2O)CC1	5.1	97.4*	78.1	7.2	46.5	-0.2
Cc1cc(C)c(C#N)c(SCc2ccc([N+](=O)[O-])cc2)n1	3.6	52.6*	7.5	2.1	-0.6	-0.7
O=C(N/N=C/c1ccc(Cl)cc1Cl)c1cccc(F)c1	0.9	55.6*	28.7	2.5	-2.7	2.6
CNC(=S)N/N=C/c1c(C)c(C(=O)c2ccc(F)cc2)n2ccccc12	1.7	17.9	-3.5	-1.2	23.2	-0.8
COc1ccc(CN(C)CC(=O)NCC(=O)Nc2c(C)cccc2C)cc1	/	/	/	-0.2	1.3	-0.7
C[C@@H]1CN([C@H](C)CO)C(=O)Cc2cc(NS(=O)(=O)c3cn(C)cn3)ccc2O[C@H]1CN(C)S(=O)(=O)c1ccc(Cl)cc1	/	/	/	-2.8	-1.2	1.7
C=C(C)CN(CC)c1nc(N)c(C#N)c(CC#N)c1C#N	1.4	75.0*	69.0	4.2	2.8	-1.0
CC1(C)CC[C@@]23CC[C@]4(C)[C@@](OC2=O)(C3C1)[C@H]1O[C@H]1C1[C@@]2(C)CC[C@H](O)C(C)(C)C2CC[C@]14C (stereo not given in full)	/	4.1	1.8	/	-0.3	/
COc1cc(OC)cc(C(=O)Nc2cccnc2)c1	6.7	24.2	6.1	0.1	59.5*	0.3
CC1CCc2nc(NC(=O)Nc3ccc4c(c3)OCO4)sc2C1 (stereo not given)	-1.5	23.3	13.9	5.7	-3.1	-0.4
O=C(Cn1c(NCCCO)nc2ccccc21)c1ccc(Cl)cc1	-0.9	0.1	-0.5	-0.9	4.7	-1.9
CC1=C(C(N)=O)C(c2cccs2)n2nc(-c3cccc(Cl)c3)nc2N1 (stereo not given)	1.2	?	40.6	4.7	66.9*	1.9
CC1CCN(CCCNC(=O)c2ccc3c(=O)n(Cc4ccc(Cl)cc4)c(=S)[nH]c3c2)CC1	-2.9	78.9*	25.3	-0.6	0.1	-0.4
COc1cc2c(cc1C1C(C#N)=C(N)OC3=C1C(=O)CC(C)(C)C3)OCO2 (stereo not given)	0.3	-4.1	8.6	0.2	-0.3	4.9*
COCCCn1[nH]c2c3c(ccc2c1=O)C(=O)c1ccccc1C3=O	5.1	17.7	18.9	-0.9	52.3*	2.2
CC(C)c1ccc(O)c(NC(=O)c2ncn[nH]2)c1	0.6	/	/	-0.7	37.9	-0.2
SMILES	HSP90 refold inh	HSF1 activator	HSF1 inh	GAA850 FXN act	AHR act	NR0B1 inh
Cc1ccc(C(=O)NCCn2ccc3ccccc32)cc1[N+](=O)[O-]	-0.2	-3.0	-13.7	1.3	5.5	-1.5
O=C(O)CSc1c(Cl)c(=O)oc2ccc(Cl)cc12	/	/	/	1.1	/	2.4
CCOc1ccc(C2N(c3ccc(OC)cc3)C(=O)C3CCCN32)cc1OC (stereo not given)	0.8	6.9	-0.6	0.1	-1.1	4.8*
O=C(CCCn1c(=S)[nH]c2cc3c(cc2c1=O)OCO3)NCCc1ccccc1Cl	-1.8	-4.9	4.0	2.1	7.0	0.4
CCS(=O)(=O)N1CCN=C1SC(C)c1ccccc1 (stereo not given)	-1.0	-9.1	-9.7	1.6	1.0	-0.3
O=C(NCCC1=CCCCC1)C(c1ccccc1)c1ccccc1	-1.5	-21.7	1.7	1.6	0.4	-0.9
O=C(Nc1ccc2c(c1)OCO2)c1cnc(Cl)c(Cl)c1	/	/	/	5.8	/	2.5
COc1ccc(/C=C/C(=O)NCCc2nc3ccccc3[nH]2)cc1	4.5	6.0	8.2	0.5	10.1	/
O=C(COc1ccc([N+](=O)[O-])cc1)Nc1cccc2nsnc12	1.8	4.2	-0.4	0.4	7.5	0.0
O=C(Nc1cccc(O)c1)c1ccc(S(=O)(=O)N2CCCCCC2)cc1	-2.1	74.9*	36.3	2.7	/	-0.1
Cc1ccc(C2=NN(C(=O)CCl)C(c3cccs3)C2)o1 (stereo not given)	0.2	58.4*	31.0	-15.4	3.8	-3.4
COc1ccc2c(c1)C(=NNC(=O)c1ccccn1)c1cc(OC)ccc1-2	2.5	-2.5	-8.0	0.6	52.2*	-1.5
Cn1cc(C(=O)N/N=C/c2cc(Br)cs2)c2ccccc21	1.3	60.3*	19.8	/	50.3*	/
CCCCCCCNC(=O)C1(CC2CC(c3ccccc3)=NO2)CCN(C(=O)OC(C)(C)C)CC1 (stereo not given)	/	/	/	-0.1	41.7	-0.5
COc1ccccc1OCC(=O)N1CCCC(Nc2cccc(F)c2)C1 (stereo not given)	-4.9	17.2	2.1	0.4	3.4	0.4
O=C(CCS(=O)(=O)Cc1ccccc1F)NCCc1ccc(Cl)cc1	-0.5	22.4	-2.7	-0.1	3.3	1.7
COc1cc(NC(=O)CN(C)S(=O)(=O)c2ccc(-c3ccc(=O)[nH]n3)s2)cc(OC)c1	-1.6	-92.8	-90.7*	2.8	5.2	-0.2
CCOC(=O)c1c(NC(=O)CC2SC(N)=NC2=O)sc2c1CCC(C)C2 (stereo not given)	59.3*	0.7	0.3	1.9	-4.5	-2.1
Cc1ccc(-c2nnc(SCC(=O)Nc3ccc4c(c3)oc3ccccc34)n2C)c(Cl)c1	-7.5	56.6*	14.0	0.8	31.5	0.6
NS(=O)(=O)c1ccc(CCNCC#Cc2ccccc2)cc1	-1.3	-75.6	-70.9*	0.1	1.9	0.3
O=C(NNC(=S)Nc1ccc(Cl)cc1)c1ccccc1OC(F)F	-2.3	59.3*	19.3	-1.1	103.8*	-1.2
c1ccc(NN=C(c2ccccc2)c2cccs2)cc1	/	/	/	-0.4	/	-0.8
